Bioassay records: PubChem BioAssay, The Scripps Research Institute Molecular Screening Center
Sampled rows, rich in hits. Any-hit rate of the full collection: about 2.7%.
PAFAH1B2 inh = PAFAH1B2 enzyme inhibitors, primary screen, biochemical, fluorescence polarization, human; inhibition, % at 3.39 µM; recombinant PAFAH1B2, FP-rhodamine activity probe; 340,000 tested, 1.2% active;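 active means inhibition above the mean of all tested compounds plus 3 SD, cut at about 24% in these data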
Target sequence (P68402 whole entry, looked up): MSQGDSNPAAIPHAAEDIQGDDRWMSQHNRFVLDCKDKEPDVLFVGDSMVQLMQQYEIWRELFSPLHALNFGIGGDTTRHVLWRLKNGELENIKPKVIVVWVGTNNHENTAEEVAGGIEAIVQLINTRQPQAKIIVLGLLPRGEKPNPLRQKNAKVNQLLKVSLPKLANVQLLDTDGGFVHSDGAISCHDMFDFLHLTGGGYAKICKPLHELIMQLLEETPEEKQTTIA
PAFAH1B3 inh = PAFAH1B3 enzyme inhibitors, primary screen, biochemical, fluorescence polarization, human | Platelet-activating factor acetylhydrolase IB subunit alpha1 (Homo sapiens), Q15102 | recombinant PAFAH1B3, FP-rhodamine probe | inhibition, % at 3.39 µM | 340,000 tested, 0.28% active | AID 492972, 2010;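 active means inhibition above the screen-wide average of all tested compounds plus 3 SD, cut at about 25% in these data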
Target sequence (Q15102 whole entry, looked up): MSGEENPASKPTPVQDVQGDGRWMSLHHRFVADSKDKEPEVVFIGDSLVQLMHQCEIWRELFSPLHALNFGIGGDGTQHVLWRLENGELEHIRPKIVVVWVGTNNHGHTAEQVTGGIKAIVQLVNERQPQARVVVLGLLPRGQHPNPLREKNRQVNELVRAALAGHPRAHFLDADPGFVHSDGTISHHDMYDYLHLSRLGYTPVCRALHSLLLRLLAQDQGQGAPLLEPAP
PAFAH2 FP inh = PAFAH2 enzyme inhibitors, primary screen, biochemical, fluorescence polarization, human; recombinant PAFAH2, FP-rhodamine activity probe; inhibition, % at 3.39 µM; 340,000 tested, 0.99% active; AID 492956, 2010;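 active means inhibition above the mean over all tested compounds plus 3 SD, cut at about 30% in these data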;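 further: inhibitors block probe labeling of enzyme so polarization drops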
TCR-CD3 inh = inhibitors of human TCR-CD3 interaction, primary screen, biochemical, fluorescence, TAMRA-labeled TCR probe; T-cell receptor (TCR); inhibition, % at 9.4 µM; 360,000 tested, 0.37% active; AID 651800, 2012;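 further: recombinant mutant TCR 2C K166C tagged with TAMRA read by polarization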
pPAFAH inh = pPAFAH enzyme inhibitors, primary screen, biochemical, fluorescence polarization, human; Platelet-activating factor acetylhydrolase (Homo sapiens), Q13093; inhibition, % at 3.39 µM; recombinant pPAFAH, FP-rhodamine probe fluorescence polarization; 330,000 tested, 1.5% active;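 active means inhibition above the mean inhibition across the screen plus 3 SD, cut at about 25% in these data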;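 further: inhibitors block binding of the rhodamine activity-based probe so polarization drops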
BSA TAMRA ctr = compounds interfering with TAMRA-BSA probe, counter-screen for TCR-CD3 interaction inhibitor project, biochemical, fluorescence, TAMRA-labeled BSA; TAMRA-labeled BSA probe fluorescence counterscreen; 1,200 tested, 10% active; shares compounds with TCR-CD3 inh; AID 652035, 2013; inhibition, % at 9.4 µM; in the data active means inhibition above about 23%
TCR-CD3 inh conf = TCR-CD3 interaction inhibitors, retest, confirmation, biochemical, fluorescence, TAMRA-labeled TCR probe; 1,200 tested, 48% active; TAMRA-labeled TCR probe fluorescence binding assay; inhibition, % at 9.4 µM; shares compounds with TCR-CD3 inh
Large screens that a line does not name were inactive (follow-up assays come after a bar, where shown). Unless noted, no stated cut-off is given here; in the data, active means inhibition above about 19%; inactive means the rest.

CCc1n[nH]c(=S)n1/N=C/c1cc(OC)cc([N+](=O)[O-])c1O	TCR-CD3 inh 44.2 | BSA TAMRA ctr inactive | TCR-CD3 inh conf 44.0
COc1cc(-c2coc3c(C(=O)NCc4ccccc4)cccc23)ccc1O	none (no result: PAFAH1B2 inh, PAFAH1B3 inh, PAFAH2 FP inh, pPAFAH inh)
Cc1ccc2[nH]c(C(=O)N/N=C/c3ccccc3C(=O)O)c(-c3ccccc3)c2c1	none
Nc1ccc(-c2c3ccc(=O)cc-3oc3cc(O)ccc23)cc1C(=O)O	TCR-CD3 inh 37.9 | BSA TAMRA ctr 49.2 | TCR-CD3 inh conf 33.6
Cc1ccc(S(=O)(=O)N(C)c2ccc(OCC(=O)Nc3cc(C(=O)O)ccc3Cl)cc2)cc1	none (no result: PAFAH1B2 inh, PAFAH1B3 inh, PAFAH2 FP inh, pPAFAH inh)
COc1ccc(C(=O)NNC(=S)NC(=O)c2ccco2)cc1	none
Cn1ccc2c(N3CCCCCC3)cc3c(c21)C1CCC3O1 (stereo unspecified)	TCR-CD3 inh 21.5 (no result: PAFAH1B2 inh, PAFAH1B3 inh, PAFAH2 FP inh, pPAFAH inh) | BSA TAMRA ctr inactive | TCR-CD3 inh conf inactive
CCOC(=O)c1c(C)[nH]c(C(=O)C(C)OC(=O)c2ccc(NC(=O)CC#N)cc2)c1C (stereo unspecified)	TCR-CD3 inh 52 | BSA TAMRA ctr inactive | TCR-CD3 inh conf inactive
O=C(CC1CCCC1)N[C@H](C(=O)N1CCC[C@H]1C(=O)NCc1ccccc1)c1ccccc1	none (no result: PAFAH1B2 inh, PAFAH1B3 inh, PAFAH2 FP inh, pPAFAH inh)
COC(=O)C1=C(C)N(C)C(=NCc2cc(OC)c(OC)c(OC)c2)NC1c1ccc(Cl)cc1 (stereo unspecified)	none (no result: PAFAH1B2 inh, PAFAH1B3 inh, PAFAH2 FP inh, pPAFAH inh)
NC(=S)N/N=C/c1c(O)c(Br)cc2oc3c(c12)CCCC3	TCR-CD3 inh 42.8 | BSA TAMRA ctr inactive | TCR-CD3 inh conf 27.7
COc1cc(OC)c2c(c1O)OC(c1ccccc1)CC2=O (stereo unspecified)	TCR-CD3 inh 38.7 | BSA TAMRA ctr inactive | TCR-CD3 inh conf 18.9
CCN1CCN(c2ccc(N3CCN(S(=O)(=O)c4ccc(C)c([N+](=O)[O-])c4)CC3)nn2)CC1	none
O=C(O)CCC(=O)Nc1ccccc1C(=O)NCCc1ccccc1	none
O=C(N/N=C/c1c(O)ccc2ccccc12)c1ccc(Br)o1	PAFAH1B3 inh 35, TCR-CD3 inh 26, pPAFAH inh 29 | BSA TAMRA ctr inactive | TCR-CD3 inh conf 22
O=C(NCCCl)NNC(=O)c1cc2ccccc2cc1O	TCR-CD3 inh 19.0 | BSA TAMRA ctr inactive | TCR-CD3 inh conf inactive
Cc1ccc(NC(=O)/C(=C/c2cccs2)NC(=O)c2ccco2)cc1	none
O=C(COC(=O)c1c(Cl)cccc1Cl)NC1CCCCC1	none
Cc1cccc(NC2=C(NCCO)C(=O)c3ccccc3C2=O)c1	none
CC(=O)Nc1ccc(C(=O)N/N=C/c2cc(Br)cc(Br)c2O)cc1	TCR-CD3 inh 39.6 | BSA TAMRA ctr inactive | TCR-CD3 inh conf 41.9
Cc1ccc(C(=O)OCC(=O)NC(=O)c2cccn2C)cc1[N+](=O)[O-]	none
O=C(c1ccc(S(=O)(=O)Nc2ccccc2)cc1)N1CCCC1	none
Cc1cc(C(F)(F)F)nc(SCC(=O)NC2CCCCC2)n1	none
CCOP(=O)(OCC)C(NC(=O)Nc1ccc(Cl)cc1)C(=O)N(CC)CC (stereo unspecified)	TCR-CD3 inh 21 | BSA TAMRA ctr inactive | TCR-CD3 inh conf inactive
O=C(N/N=C/c1cn(Cc2cccc(F)c2)c2ccccc12)c1cc(O)cc(O)c1	PAFAH1B2 inh 26, PAFAH1B3 inh 44, TCR-CD3 inh 47 (no result: pPAFAH inh) | BSA TAMRA ctr inactive | TCR-CD3 inh conf 27
COc1cc(/C=N/NC(=O)COc2ccc(Cl)cc2)ccc1OS(=O)(=O)c1ccc(C)cc1	TCR-CD3 inh 57 | BSA TAMRA ctr inactive | TCR-CD3 inh conf 36
Cc1ccn2c(NC3CCCCC3)c(-c3cccc(SC4CCCCC4)c3)nc2c1	none
CCCCCCCCN1C(=O)[C@@H](CC(=O)NCCCOC)C[C@@]2(C(=O)OC)C1=C[C@H](C1CCCC1)O[C@@H]2C	none (no result: PAFAH1B2 inh, PAFAH1B3 inh, PAFAH2 FP inh, pPAFAH inh)
Cc1oc2cc(O)ccc2c(=O)c1-c1nncn1-c1ccccc1	TCR-CD3 inh 25 | BSA TAMRA ctr 27 | TCR-CD3 inh conf 23
O=C(O)/C=C/C(=O)Nc1ccc(O)cc1	TCR-CD3 inh 20 | BSA TAMRA ctr inactive | TCR-CD3 inh conf inactive
